# Bioassay records from PubChem.
# IL-1B inflam inh: blocks inflammasome-driven IL-1 beta release | THP-1 LPS/ATP IL-1B secretion, AlphaLISA, 16 h; active compounds read low | activity change, % at 57.5 µM | hit rate 4.7% among 360,000; in the data active means activity change below about -50%; inconclusive means mostly about -30% to -49%; further: on the % scale 0 is the no-effect control and ±100 the full control effect
#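 THP-1 cells pretreated 1 hr with compounds (up to 57.5 uM final), then stimulated with LPS (250 ng/mL final) plus ATP (1.25 mM final); secreted IL-1B measured by AlphaLISA after 16 hr, decreased signal indicating inhibition.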
# TDP1 cell noCPT: qHTS for Inhibitors of human tyrosyl-DNA phosphodiesterase 1 (TDP1): qHTS in cells in absence of CPT; AID 686978, 2013; DT40 Tdp1-/- hTDP1 cells, no CPT, ATP luminescence, 48 h; Potency, µM (highest dose often 46.2 µM), without a hit: at the highest dose activity change, negative = growth inhibition, hits mostly inhibitors; hit rate 15% among 420,000; further: potency means the concentration at half of the fitted maximal effect; on the % scale 0 is the no-effect control and ±100 the full control effect; nearly all actives have a fitted effect of over 55% in size
#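 Readout: luminescence from CellTiter-Glo after 30 min in the dark at RT. Cells: DT40 Tdp1-/- with stable hTDP1, 400/well. Exposure: compounds alone, ≥48 hr, 37 °C.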
# HepG2 tox: kills HepG2 cells in TGF-b inhibitor counter-screen | HepG2 CAGA-GFP viability, ATP luminescence, 18 h | Potency, µM (top dose mostly 46.1 µM), inactives show at the top dose activity change, negative = cytotoxicity, usual class: cytotoxic | hit rate 0.76% among 410,000 | AID 588856; further: potency means the concentration at half of the fitted maximal effect
#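 HepG2 CAGA-GFP cells (1000/well, DMEM with 1% FBS) received compound, then TGF-beta at 500 pg/mL final, and were incubated 18 hours at 37 degrees C. Viability was read by CellTiter-Glo luminescence. Media-only wells were set as complete cell-killing and DMSO as no toxicity.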
# DT40 TDP1 CPT: growth inhibition of DT40 Tdp1-/-;hTDP1 cells with camptothecin (screen for TDP1 inhibitors) | chicken DT40 Tdp1-/-;hTDP1 cells + 20 nM CPT, ATP luminescence, 48 h | Potency, µM (doses to about 46.2 µM), without a hit: top-dose activity change, negative = growth inhibition, most hits filed as inhibitors | hit rate 12% among 420,000; further: potency means the concentration at half of the fitted maximal effect; on the % scale 0 is the no-effect control and ±100 the full control effect; nearly all actives have a fitted effect of over 55% in size
#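 Chicken DT40 Tdp1-/- cells complemented with human TDP1, 400 cells/well, exposed to compounds plus 20 nM camptothecin for at least 48 h at 37 C; viability read as ATP content by CellTiter-Glo luminescence.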
# TGFb inhibitor: inhibitors of TGF-b signaling | Potency, µM (titrated, usually from 46.1 µM), without a hit: at the top dose activity, negative = inhibition, most hits filed as inhibitors | HepG2 CAGA-GFP TGF-b/SMAD3 reporter, GFP fluorescence, 18 h; TGF-beta stimulated, 500 pg/mL final | hit rate 1.2% among 410,000 | AID 588855; further: potency means the concentration at half of the fitted maximal effect; on the % scale 0 is the no-effect control and ±100 the full control effect; nearly all actives have a fitted effect of over 65% in size
#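 GFP signal (ex488/em500-530) from TGF-beta-stimulated HEPG2 CAGA-GFP cells, 500 pg/mL final, 18 h at 37 degrees C in DMEM plus 1% FBS, normalized to unstimulated and DMSO-stimulated controls.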
# TDP1 inh: TDP1 (human) enzyme inhibition; hit rate 0.28% among 350,000; Q9NUW8; recombinant TDP1, AlphaScreen DNA substrate cleavage; Potency, µM (doses to about 130 µM), for the others: top-dose activity change, negative = inhibition, most hits filed as inhibitors; further: potency means the concentration at half of the fitted maximal effect; on the % scale 0 is the no-effect control and ±100 the full control effect; nearly all actives have a fitted effect of over 40% in size
# Target sequence (Q9NUW8 whole entry, looked up): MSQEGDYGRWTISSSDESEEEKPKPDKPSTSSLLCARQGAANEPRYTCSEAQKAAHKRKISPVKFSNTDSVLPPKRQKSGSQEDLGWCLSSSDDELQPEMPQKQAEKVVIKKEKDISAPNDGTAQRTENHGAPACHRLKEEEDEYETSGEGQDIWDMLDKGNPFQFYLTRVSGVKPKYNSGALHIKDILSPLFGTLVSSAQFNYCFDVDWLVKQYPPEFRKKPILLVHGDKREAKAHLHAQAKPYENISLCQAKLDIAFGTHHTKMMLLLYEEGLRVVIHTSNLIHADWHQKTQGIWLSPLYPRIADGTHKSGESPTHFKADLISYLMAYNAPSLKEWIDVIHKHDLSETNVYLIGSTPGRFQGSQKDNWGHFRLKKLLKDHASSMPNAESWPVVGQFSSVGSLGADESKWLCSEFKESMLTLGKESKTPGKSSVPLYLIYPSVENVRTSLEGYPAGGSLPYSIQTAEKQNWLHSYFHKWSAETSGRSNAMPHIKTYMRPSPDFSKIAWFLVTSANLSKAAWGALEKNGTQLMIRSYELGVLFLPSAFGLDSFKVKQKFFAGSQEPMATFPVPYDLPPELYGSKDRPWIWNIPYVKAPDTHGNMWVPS
#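 AlphaScreen read-out: signal falls as enzyme removes the 3' tyrosine-FITC from a 5'-biotinylated DNA oligo (15 nM, 5 min, RT). Enzyme was E. coli-made recombinant Tdp1 at 1 nM, exposed to compound for 15 min beforehand; beads 10 ug/ml, 10 min.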
# * = called active by the depositor; i = inactive; ? = inconclusive; nt = not tested or not shown; [ ] = another dose, or the depositor's remark. Only some compounds are listed: those with a hit (about 19% of all), similar ones and a draw of the others. Unless noted, the call rests on the fitted dose curve; in most records, active means well fitted curve in the direction sought with a large enough effect; inconclusive means small, poorly fitted or top-dose-only effect, or another doubt; inactive means no such curve, though single readings can be large; an effect the other way counts as inactive or inconclusive.
SMILES,IL-1B inflam inh,TDP1 cell noCPT,HepG2 tox,DT40 TDP1 CPT,TGFb inhibitor,TDP1 inh
CC(=O)c1cccc(NC(=O)COc2ccccc2C(=O)Nc2ccccc2)c1,nt,?,-12.1%,?,-28.9%,nt
CN1CCN(c2ccc(Cl)cc2NC(=O)C2COc3ccccc3O2)CC1 (configuration not stated),-4.3,29.1µM*,-73.7%,?,-1.5%,-5.8%
CNS(=O)(=O)c1cn(CC(=O)N2CCN(c3ccc(Cl)cc3)CC2)cc1S(=O)(=O)NC,nt,13µM*,-10.4%,14.6µM*,0.0%,5.6%
COc1cc2c(cc1OC)CN(C(=O)C(CCSC)NS(=O)(=O)c1ccc(C)cc1)CC2 (configuration not stated),23.4,?,-17.2%,-15.1%,3.6%,nt
COc1cccc(CNC(=O)Cn2cc3c(n2)-c2c(oc(C(=O)N4CCCC4)c2C)CC3)c1OC,nt,?,-33.4%,?,?,0.0%
O=C(c1ccccc1Sc1cccc2ccccc12)N1CCOCC1,-1.0,20.6µM*,-5.0%,13µM*,-7.0%,4.4%
CCCn1c(CCC(=O)O)nc2cc(S(N)(=O)=O)ccc21,10.8,8.3%,26.1%,14.6%,-2.7%,nt
CCCC12CN3CC(C)(CN(C1)C3c1cn(CC)c3ccccc13)C2=O (configuration not stated),nt,?,-2.8%,?,-11.2%,7.0%
COCCN(Cc1cc2cc3c(cc2nc1Cl)OCO3)C(=O)Nc1ccc(OC)cc1,13.0,10.3µM*,4.7%,?,-3.0%,0.0%
CCN(CC)CCN(C(=O)/C=C/c1cccs1)c1nc2ccc(C)cc2s1,4.8,6.51µM*,-4.0%,?,3.2%,4.3%
COc1ccc(C(=O)O)cc1S(=O)(=O)N1CCN(Cc2ccc3c(c2)OCO3)CC1,18.4,-11.3%,14.8%,26.5%,-1.9%,0.1%
COc1cccc(C2=Cc3ccc(F)cc3C(CC(C)=O)N2c2ccc(-c3cncnc3)cc2)c1 (configuration not stated),14.6,16.4µM*,nt,13µM*,nt,nt
Cc1ccc(NC2CCCN(C(=O)c3ccc(-n4ccnc4)cc3)C2)cc1C (configuration not stated),i,-26.0%,4.1%,-16.1%,-7.9%,8.5%
O=C(Nc1ccccc1)c1cc(C2CCCCN2S(=O)(=O)c2cccs2)on1 (configuration not stated),-14.4,?,-16.7%,-27.1%,11.9%,nt
Cc1ccc(C(=O)COC(=O)CCC(=O)Nc2ccc(Oc3ccccc3)cc2)cc1C,nt,-2.1%,-2.5%,8.9%,-5.9%,nt
CN1CCCC(C#CC(O)(c2ccccc2)c2ccccc2)C1 (configuration not stated),-3.9,-0.8%,3.3%,8.8%,8.4%,0.0%
Cc1ccc(S(=O)(=O)Nc2nc3ccccc3nc2Nc2cccc(S(=O)(=O)N3CCCC3)c2)cc1,33.0,?,-42.5%,?,42.5%,-8.2%
O=C(NCCNC(=O)c1ccccn1)c1ccc(Cl)cc1,1.0,-7.5%,8.3%,-10.0%,10.2%,3.9%
CN1CCN(c2ccc(C(=O)c3cn(-c4ccc(F)c(Cl)c4)nn3)cc2)CC1,10.4,16.4µM*,6.3%,?,-4.0%,1.8%
COc1ccccc1Cc1c(-c2cccc(Cl)c2)nc2ccc(Br)cn12,17.4,20.6µM*,-46.6%,23.1µM*,?,nt
Cc1ccc(S(=O)(=O)N2CCC(=O)N(CCOCc3ccc(C(F)(F)F)cc3)CC2)cc1,?,8.2µM*,-23.2%,4.61µM*,11.2µM*,4.1%
O=C(c1ccc2c(c1)OCO2)C1CCCN(C2CCN(CCc3ccccc3)CC2)C1 (configuration not stated),-76.5*,20.6µM*,-32.1%,18.4µM*,-24.8%,3.0%
Cc1cc(NC(=O)CSc2nc(-c3ccco3)cc(C(F)(F)F)n2)n(-c2ccccc2)n1,44.9,4.11µM*,-1.1%,4.11µM*,-25.6%,-6.6%
CC(C)C(=O)Nc1ccc(C(=O)N/N=C/c2cc(Br)cc(Br)c2O)cc1,140.9,13µM*,-46.9%,7.31µM*,?,9.0%
CCOc1ccc(C(=O)c2cn(CC(=O)Nc3cc(OC)cc(OC)c3)c3ccc(F)cc3c2=O)cc1,nt,20.6µM*,-13.4%,?,-7.0%,-6.4%
SMILES,IL-1B inflam inh,TDP1 cell noCPT,HepG2 tox,DT40 TDP1 CPT,TGFb inhibitor,TDP1 inh
CN(C(=O)c1cccc(NC(=O)Cc2cccc([N+](=O)[O-])c2)c1)C1CCC1,-28.6,?,2.4%,?,?,3.3%
O=C(COc1ccccc1C(=O)Nc1ccccc1)Nc1ccc(Br)cc1,nt,?,-5.8%,?,1.2%,nt
O=C(C1=C(O)C(=O)N(c2nc3ccc(Cl)cc3s2)C1c1ccco1)c1ccco1 (configuration not stated),63.2,2.31µM*,-1.7%,?,-25.2%,-1.6%
O=C(c1ccccc1)N1N=C(c2ccccc2)CC1c1ccccc1O (configuration not stated),-108.0*,?,-186.2%,23.1µM*,?,-2.5%
O=C1Nc2cc(C(=O)NCCCN3CCOCC3)ccc2S/C1=C/c1ccccc1F,-25.3,?,-26.3%,?,-5.3%,3.2%
CC1CCN(c2ccc(-c3cccc(NC(=O)C(F)(F)F)c3)nn2)CC1,?,?,20µM*,?,2.3%,0.0%
Cn1c(=O)[nH]c(=O)c2c1nc(Br)n2CC(O)COc1ccc(Cl)cc1 (configuration not stated),53.3,-51.9%,-42.6%,?,?,5.5%
CC1(C)C2CCC1(C)C(OCC[N+](C)(C)CC(=O)OC1CCCCC1)C2 (configuration not stated),14.9,0.651µM*,-79.7%,1.16µM*,-22.5%,2.8%
COc1ccccc1-c1noc(-c2ccc(N3CCN(C)CC3)c([N+](=O)[O-])c2)n1,nt,?,-0.8%,?,?,5.7%
COc1ccc(-c2nn3c(-c4ccccc4C)nnc3c3ccccc23)cc1,nt,?,-105.3%,?,?,-1.1%
c1ccc(Cn2c(-c3ccccc3)c[n+]3c2SCCC3)cc1,-20.7,2.31µM*,-15.1%,2.91µM*,-10.4%,5.6%
COc1ccc(S(=O)(=O)N2CC3CCCN3c3ccc(C(F)(F)F)cc32)cc1 (configuration not stated),?,?,-36.8%,25.9µM*,-4.9%,-1.0%
CCOc1ccc(-c2cc(NC(=O)c3cccc(Cl)c3)c(C(=O)OC)s2)cc1,nt,-10.3%,-20.9%,-9.8%,-18.5%,5.1%
O=C(COc1ccccc1)N[C@@H]1c2ccccc2CC[C@@H]1OCc1ccccc1,-12.2,-18.2%,-16.1%,?,-26.6%,-2.1%[56.1 µM]
Cc1noc(C)c1C(=O)N1CCC2(CCN(C(=O)NC(C)C)CC2)CC1,nt,-3.4%,nt,-4.2%,nt,nt
Cc1cc(C)n(-c2nc(NCCCN(C)C)c3c4c(sc3n2)CCCC4)n1,-28.4,?,-191.1%,?,?,2.8%
